Assay results as given in the supplement of paper PMC3545927.
This is one part of the list. The hit rate among all sequences tested is not known here.

Molecular target: furin, P09958
Assay: furin cleavage Z-score vs untreated control; higher = more cleavage, active = 3.5 or more, inactive = 1 or less, 8 variable residues between constant flanks
Method in brief: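 Reactions of 0.01 ml ran for 7.5, 15 or 30 min in 50 mM HEPES pH 7.5 with CaCl2 and NaCl, at 1:10 enzyme:substrate. In them, purified furin acted on bead-held 8-mer peptides fused to a cDNA oligonucleotide. The cleavage Z-score was obtained by lowess-adjusting log sequencing counts of released DNA against furin-free reactions and scaling by median absolute deviation.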

Sequence of furin, P09958 (P09958 whole entry): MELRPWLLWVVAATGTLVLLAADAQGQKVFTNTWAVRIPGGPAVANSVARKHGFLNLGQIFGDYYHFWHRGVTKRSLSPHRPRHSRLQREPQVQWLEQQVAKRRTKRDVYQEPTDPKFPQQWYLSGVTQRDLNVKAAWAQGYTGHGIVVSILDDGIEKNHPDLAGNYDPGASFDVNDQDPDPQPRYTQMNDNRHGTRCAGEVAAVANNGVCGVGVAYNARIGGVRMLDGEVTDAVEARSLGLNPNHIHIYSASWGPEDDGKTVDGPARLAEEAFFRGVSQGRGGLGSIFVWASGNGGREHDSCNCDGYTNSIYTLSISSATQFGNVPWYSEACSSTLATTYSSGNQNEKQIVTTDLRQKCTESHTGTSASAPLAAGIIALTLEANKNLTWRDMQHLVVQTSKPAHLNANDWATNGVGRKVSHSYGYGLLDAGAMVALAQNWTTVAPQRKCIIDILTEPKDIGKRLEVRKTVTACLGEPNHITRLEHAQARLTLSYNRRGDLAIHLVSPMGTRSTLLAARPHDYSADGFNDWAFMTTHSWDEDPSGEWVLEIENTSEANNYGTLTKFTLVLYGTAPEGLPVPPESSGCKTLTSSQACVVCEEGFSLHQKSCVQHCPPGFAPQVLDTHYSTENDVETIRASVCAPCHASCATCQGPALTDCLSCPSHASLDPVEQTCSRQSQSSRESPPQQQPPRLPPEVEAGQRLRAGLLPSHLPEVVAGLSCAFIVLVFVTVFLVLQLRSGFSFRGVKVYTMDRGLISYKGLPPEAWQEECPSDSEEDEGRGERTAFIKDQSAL

| Sequence | furin cleavage Z-score (7.5 min) | furin cleavage Z-score (15 min) | furin cleavage Z-score (30 min) |
| --- | --- | --- | --- |
| CASTPCSYHLAGNASASA [HC2529] | 0.0863 (inactive) | 1 | 1.34 |
| CAEVVTSFWVAGNASASA [HC2207] | -0.594 (inactive) | 1.74 | -0.243 (inactive) |
| CASIPCSAHLAGNASASA [HC2484] | 0.328 (inactive) | 0.418 (inactive) | 0.274 (inactive) |
| CAVVCCAMSYAGNASASA [HC101] | 1.72 | 0.536 (inactive) | 0.579 (inactive) |
| CASVPAEILRAGNASASA [HC1295] | 0.956 (inactive) | 1.63 | 1.9 |
| CAYDAGCAWYAGNASASA [HC921] | 1.18 | 0.654 (inactive) | 0.883 (inactive) |
| CALVSFLVFFAGNASASA [HC543] | -1.85 (inactive) | -1.89 (inactive) | -0.773 (inactive) |
| CARSRKIAESAGNASASA [FS-2526] | -1.24 (inactive) | -0.08 (inactive) | -0.238 (inactive) |
| CASQGRRRRPAGNASASA [FS-194] | -0.188 (inactive) | 0.828 (inactive) | 0.793 (inactive) |
| CARSRNLGKVAGNASASA [HC218] | 1.83 | 3.1 | 0.167 (inactive) |
| CARSRRTWELAGNASASA [FS-3265] | -1.05 (inactive) | 3.1 | 1.34 |
| CAPPSRRRRPAGNASASA [FS-1052] | 0.863 (inactive) | 0.662 (inactive) | 0.635 (inactive) |
| CARSRRAVSVAGNASASA [FS-2815] | 4.34 (active) | 4.32 (active) | 4.26 (active) |
| CARSRRRRRPAGNASASA [FS-1407] | 4.05 (active) | 4.27 (active) | 4.75 (active) |
| CARSRRTICVAGNASASA [FS-3239] | 3.04 | 0.821 (inactive) | 3.9 (active) |
| CARSRKAVDWAGNASASA [FS-2238] | -0.617 (inactive) | 2.48 | 2.21 |
| CARSRRAATSAGNASASA [FS-3092] | 10.1 (active) | 11.9 (active) | 9.59 (active) |
| CARSFRSVTSAGNASASA [FS-3234] | -0.371 (inactive) | 0.166 (inactive) | 0.853 (inactive) |
| CARSNRDVFVAGNASASA [FS-1975] | 1.39 | 1.28 | 0.58 (inactive) |
| CASTPCSAHVAGNASASA [HC2570] | 0.366 (inactive) | 0.384 (inactive) | 0.66 (inactive) |
| CASGSWLRDIAGNASASA [HC1147] | -1.83 (inactive) | -1.36 (inactive) | 0.113 (inactive) |
| CAVDFIPVENAGNASASA [HC757] | -0.627 (inactive) | -0.626 (inactive) | -2 (inactive) |
| CAPNSPSKRGAGNASASA [FS-474] | 0.58 (inactive) | -0.142 (inactive) | 0.811 (inactive) |
| CAHCSRSKRPAGNASASA [FS-790] | 0.521 (inactive) | 0.407 (inactive) | -1.15 (inactive) |

| Sequence | furin cleavage Z-score (7.5 min) | furin cleavage Z-score (15 min) | furin cleavage Z-score (30 min) |
| --- | --- | --- | --- |
| CAVTVRWKRGAGNASASA [FS-313] | 10.9 (active) | 12.2 (active) | 8.51 (active) |
| CAQQSRSKRGAGNASASA [FS-286] | 7.44 (active) | 8.25 (active) | 7.09 (active) |
| CAVLQRSKRGAGNASASA [FS-1177] | 10.8 (active) | 9.33 (active) | 7.91 (active) |
| CAMWERYCRGAGNASASA [FS-1377] | 1.18 | 1.38 | 0.416 (inactive) |
| CAIRMYVGGVAGNASASA [HC475] | -0.513 (inactive) | -1.17 (inactive) | -0.0738 (inactive) |
| CAWHYPPKPCAGNASASA [HC404] | 2.21 | 0.243 (inactive) | -0.391 (inactive) |
| CADSSVLCECAGNASASA [HC917] | -0.488 (inactive) | 0.33 (inactive) | -0.601 (inactive) |
| CAEVVTATWVAGNASASA [HC141] | 0.437 (inactive) | 0.0461 (inactive) | -0.276 (inactive) |
| CAETWKKPDYAGNASASA [HC1310] | -0.221 (inactive) | -1.55 (inactive) | -1.15 (inactive) |
| CAVVCCSMKYAGNASASA [HC2074] | 0.109 (inactive) | 0.25 (inactive) | 0.72 (inactive) |
| CAVVACSMSYAGNASASA [HC2023] | 1.53 | 0.103 (inactive) | 1.35 |
| CASKGRIRRRAGNASASA [FS-1081] | 8.99 (active) | 8.1 (active) | 8.52 (active) |
| CASRGRRRRRAGNASASA [FS-302] | 4.34 (active) | 2.4 | 4.26 (active) |
| CASRSRRRRRAGNASASA [FS-1490] | 8.08 (active) | 8.87 (active) | 7.6 (active) |
| CACVTQTVDFAGNASASA [HC889] | 0.399 (inactive) | -1.73 (inactive) | 0.371 (inactive) |
| CAIPPLNVRGAGNASASA [HC591] | -2.18 (inactive) | -0.0771 (inactive) | -0.417 (inactive) |
| CAITPRCLVDAGNASASA [HC462] | -0.371 (inactive) | -0.729 (inactive) | -2.3 (inactive) |
| CARTPRPGEQAGNASASA [FS-2832] | -0.162 (inactive) | -0.138 (inactive) | -0.877 (inactive) |
| CARTRRHLHDAGNASASA [FS-2615] | 7.74 (active) | 9.2 (active) | 8.75 (active) |
| CARTRRLLDKAGNASASA [FS-2834] | -0.433 (inactive) | -1.53 (inactive) | -0.417 (inactive) |
| CARTRRALSDAGNASASA [FS-3173] | 7.04 (active) | 8.87 (active) | 6.82 (active) |
| CARTRRLLWAAGNASASA [FS-2097] | -0.0202 (inactive) | 0.591 (inactive) | -0.328 (inactive) |
| CARTPRGLDDAGNASASA [FS-3110] | 5.13 (active) | 6.18 (active) | 6 (active) |
